The panel holds about 83,000 compounds, 20% with a hit somewhere; the sample as a whole holds those more often.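 Method: cells in 96-well plates; compound added at one concentration; 48 h incubation; percent growth measured; values under 10 scored active.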 A number with no mark means an inactive call. The source made the active and inactive calls.

Growth data for 28 molecules are collected here from PubChem BioAssay (NCI).

Test in all cases: NCI-60 one-dose screen, 48 h (100 = growth as untreated, 0 = no growth, -100 = all killed)
What all share (conditions): 10 µM unless noted

Assay [1] concerns SR leukemia.
Assay [2] deals with RPMI-8226 leukemia.
Assay [3] concerns OVCAR-8 ovarian.
Assay [4] has as its system OVCAR-5 ovarian.
Assay [5] concerns OVCAR-4 ovarian.
Assay [6] relates to SK-OV-3 ovarian.
Assay [7] relates to IGROV1 ovarian.
In assay [8] the test system is OVCAR-3 ovarian.
For assay [9], the system named is HS 578T breast.
The test system of assay [10] is NCI/ADR-RES ovarian.

Consider `COc1ccc(-n2c(-c3ccccc3)c(-c3ccccc3)c3c(SCC(=O)N/N=C/c4ccc(Cl)cc4)ncnc32)cc1`, for which the growth in assay [1] was 105%; in assay [2], 87.4%; in assay [3], 85.3%; in [4] it was 98.3%; in assay [5] it was 92%; in [6] it was 73%. For the same molecule, the growth was 87.9% in assay [7], 85.9% in assay [8] and 93% in assay [9].
As to `COc1ccc(/C=C2\Oc3cc(OCCCN4CCCC4)ccc3C2=O)cc1`, the growth in assay [1] is -28.4% (active); in assay [2], 86.9%; in assay [3] it was 95.9%; in assay [4], 92.9%; in [5] it was 90.1%; in assay [6] it was 106%. In addition, the growth was 88.4% in [7], 94.3% in [8], 89.3% in assay [9] and 96.2% in [10].
In the case of `Cn1c2ccc(Br)cc2c2c3c(c4c5ccccc5[nH]c4c21)C(=O)N(O)C3=O`, the growth in [1] was 0.179% (active); in [2] it was -29.5% (active); in [3] it was -27.2% (active); in [4], -6.8% (active); in assay [5] it was 3.5% (active); in assay [6], -84.2% (active). Moreover, the growth in assay [7] was -79.4% (active); in assay [8] it was -86.2% (active); in assay [9] it was 1.47% (active); in [10] it was 26.3%.
Consider `COc1ccc(/C=C\c2cc(OC)c(OC)c(OC)c2)cc1OC(=O)c1cccc(Cn2cc(CCOC(=O)c3cccc(Cn4nnc5c4C(=O)c4ccccc4C5=O)c3)nn2)c1`, for which the growth in assay [1] is 12.5%; in [2], 12.4%; in assay [3], 16%; in assay [4] it was 28.8%; in assay [5], 31.6%; in [6], 41.7%. The growth in assay [7] was 16.1%; in assay [8], -10.1% (active); in assay [9], 5.15% (active); in assay [10] it was 11.5%.
On to `O=C(O)COc1ccc(-c2cssc2=S)cc1`, for which the growth in assay [1] is 54.8%; in assay [2], 113%; in assay [3], 101%; in [4], 98.7%; in assay [5] it was 103%; in assay [6] it was 108%. Also, the growth in [7] was 112%; in [8], 122%; in assay [9], 105%.
In the case of `OB(O)c1cccc(-c2nc3ccc4[nH]ncc4c3c3c2CCCC3)c1F`, the growth is 48.7% in assay [1]; 50.7% in assay [2]; 52.8% in [3]; 75.1% in assay [4]; 76.4% in [5]; -10.7% (active) in assay [6]. Further, the growth in [7] is 41.1%; in assay [8] it was 62.5%; in assay [9], 24.9%.
`COc1cc([N+](=O)[O-])c2ncccc2c1O`: the growth is 107% in assay [1]; 75.6% in assay [2]; 78.5% in [3]; 76.4% in assay [4]; 104% in assay [5]; 37% in assay [6]. The growth in assay [7] was 51.8%; in assay [8], 83.1%; in [9], -3.86% (active); in assay [10], 91.1%.
`O=c1cc(Cc2ccc([N+](=O)[O-])cc2)[nH]c(=O)[nH]1`: the growth was 91.9% in [1]; 91.6% in [2]; 103% in assay [3]; 98.2% in assay [4]; 108% in assay [5]; 99.1% in [6]. Moreover, the growth in assay [7] is 117%; in [8] it was 126%; in assay [9], 100%.
`CCN1CCN(c2nc(NNC(=O)c3ccccc3)nc(N3CCN(C(c4ccccc4)c4ccccc4)CC3)n2)CC1`: the growth was -20.5% (active) in assay [1]; 42% in assay [2]; 74.3% in assay [3]; 96.2% in assay [4]; 38.2% in assay [5]; 89.7% in assay [6]. The growth in assay [7] was 53.1%; in assay [8], 52.1%; in assay [9], 79.2%.
For the molecule `N/C(=N\C(N)=N\c1nc2ccccc2s1)c1cccc(Br)c1`, the growth was 33.2% in assay [1]; 83.3% in assay [2]; 72.6% in [3]; 95.2% in assay [4]; 107% in assay [5]; 129% in assay [6]. Besides, the growth was 66.4% in assay [7], 103% in assay [8], 103% in assay [9] and 73.6% in [10].
For the molecule `O=c1[nH]c2ccc(Br)cc2c2c1C(c1ccc(Cl)cc1)c1c(ncn3nc(-c4ccco4)nc13)O2` (centres undefined), the growth was 62.3% in assay [1]; 58.4% in assay [2]; 79.3% in assay [3]; 73.6% in assay [4]; 67.5% in assay [5]; 59.8% in assay [6]. The growth in assay [7] is 44%; in assay [8], 81.7%; in assay [9] it was 35.6%.
As to `CC1(C)C(=O)/C(=C\c2ccc(C(F)(F)F)cc2)C[C@]2(C)[C@H]3CC[C@@H]4[C@H]5[C@H](C(=O)/C=C/c6ccc(C(F)(F)F)cc6)CC[C@]5(CO)CC[C@@]4(C)[C@]3(C)CC[C@@H]12`, the growth in assay [1] was 82.2%; in assay [2], 88.6%; in assay [3], 79.6%; in assay [4], 107%; in assay [5], 96.6%; in [6] it was 110%. Besides, the growth is 92.4% in assay [7], 97% in assay [8], 95.8% in assay [9] and 99.1% in assay [10].
As for `O=C1/C(=C/c2ccc([N+](=O)[O-])cc2)CN(C(=O)CCN2CCC(=NO)CC2)C/C1=C\c1ccc([N+](=O)[O-])cc1`, the growth in [1] is 8.69% (active); in [2], -34.8% (active); in assay [3], 6.6% (active); in [4] it was -41.3% (active); in [5] it was -8.21% (active); in [6], 17.3%. Besides, the growth in assay [7] was -21.2% (active); in [8], -59% (active); in [9], 22.8%.
`CC(=O)c1cc2c(N)c(C(=O)Nc3cccc4c3OCCO4)sc2nc1C`: the growth in assay [1] was 80.8%; in assay [2], 99.7%; in assay [3] it was 106%; in assay [4], 100%; in assay [5], 110%; in assay [6], 35.8%. The growth in [7] was 101%; in assay [8], 105%; in [9] it was 96.3%.
Take `CN(C)CCCC(C#N)c1ccccc1` (centres undefined): the growth is 96.2% in [1]; 108% in assay [2]; 112% in [3]; 117% in assay [4]; 113% in assay [5]; 107% in assay [6]. Also, the growth is 132% in [7], 117% in assay [8] and 121% in [9].
Turning to `CCOC(=O)C1CCNC(=O)C1=O` (centres undefined), the growth in [1] is 88.9%; in assay [2] it was 96.8%; in [3], 110%; in [4], 104%; in assay [5], 119%; in assay [6] it was 117%. Further, the growth was 130% in [7], 122% in assay [8] and 119% in assay [9].
Turning to `O=[N+]([O-])c1cccc(-c2nc3sccn3c2-c2ccnc(NCCCNS(=O)(=O)c3ccc(C(F)(F)F)cc3)n2)c1`, the growth in assay [1] is 37.5%; in assay [2] it was -4.61% (active); in assay [3], 22.3%; in [4], 90.6%; in assay [5], 15.2%; in assay [6] it was 71.9%. Besides, the growth was 25.6% in assay [7], 28.7% in assay [8], 63.3% in [9] and 8.78% (active) in assay [10].
Take `Nc1nc(Nc2cc(Cl)cc(Cl)c2)nn1S(=O)(=O)c1ccc2ccccc2c1`: the growth is 46.3% in assay [1]; 66.5% in assay [2]; 40.6% in assay [3]; 68.3% in [4]; 72.5% in [5]; 59.5% in assay [6]. The growth in assay [7] was 20.3%; in [8], 60.1%; in assay [9], 40.5%.
As to `CC(C)(C)Nc1c(-c2cccs2)nc2ncccn12`, the growth in assay [1] was 92.4%; in [2] it was 94.2%; in [3], 104%; in assay [4], 108%; in assay [5], 103%; in assay [6] it was 99.9%. The values for the growth in assay [7], in assay [8] and in [9] were 102%, 102% and 97.8%, respectively.
For `Fc1ccc(-c2nc(-c3nc4ncccc4[nH]3)cc3c2[nH]c2ccccc23)cc1F`, the growth is 76% in assay [1]; 45.7% in assay [2]; 66.6% in assay [3]; 93.5% in assay [4]; 60.2% in [5]; 111% in [6]. In addition, the growth in assay [7] is 62.3%; in [8], 82%; in assay [9], 96%.
For `COc1c2occc2c(OC)c2c(=O)c(-c3cc(-c4ccc(F)cc4)c(C#N)c(N)n3)c(C)oc12`, the growth in [1] is 15.5%; in assay [2] it was 27.3%; in assay [3] it was 49.1%; in assay [4], 91.9%; in assay [5], 19.4%; in assay [6], 56.5%. Further, the values for the growth in assay [7], in assay [8] and in assay [9] were 21.3%, 15.2% and 43.7%, respectively.
With `CC(C)(C)n1cc(-c2ccnc(NCCCNS(=O)(=O)c3ccc(Cl)cc3)c2)c(-c2cccc(O)c2)n1`, the growth is -34.5% (active) in [1]; -29.7% (active) in [2]; 6.22% (active) in assay [3]; -20.5% (active) in [4]; 23.4% in assay [5]; 37.4% in [6]. Moreover, the growth was 8.56% (active) in assay [7], 4.31% (active) in [8], -12.2% (active) in assay [9] and 12.2% in assay [10].
Take `C=C[C@@H]1C[C@@H]2Cc3ccccc3N1O2`: the growth was 97.1% in assay [1]; 85.5% in [2]; 106% in [3]; 97.4% in assay [4]; 112% in [5]; 114% in assay [6]. Besides, the growth is 121% in assay [7], 121% in [8], 100% in [9] and 106% in assay [10].
As for `CC(C)(C)c1[nH]nc2c1C(c1cc3ccccc3[nH]c1=O)Nc1cc(C(=O)Nc3ccc(Cl)cc3)ccc1N2` (centres undefined), the growth in assay [1] is 65.4%; in assay [2], 42.5%; in assay [3] it was 75.3%; in assay [4] it was 114%; in assay [5], 32.5%; in [6], 90.6%. In addition, the figures for the growth in assay [7], in [8] and in assay [9] were 59.6%, 58.4% and 52.6%, respectively.
For `N[C@@H]1CCN(C(=O)c2cc3cc(Cl)c(F)c(F)c3[nH]2)C1`, the growth in assay [1] was 88.3%; in [2], 96%; in assay [3] it was 96.3%; in [4], 90.3%; in [5], 96.5%; in assay [6], 89.3%. For the same molecule, the results for the growth in assay [7], in assay [8] and in assay [9] were 80.7%, 97.6% and 87.5%, respectively.
For `O=C1CS/C(=N\Nc2cc(=O)[nH]c3ccccc23)N1c1ccccc1`, the growth is 77.9% in assay [1]; 88.4% in assay [2]; 94% in [3]; 95.6% in assay [4]; 97% in [5]; 107% in [6]. The growth in [7] was 89.1%; in assay [8], 99.8%; in assay [9], 97.1%; in assay [10], 91.3%.
`Cc1ccc(-c2csc(NC(=O)CCCCl)n2)cc1`: the growth in [1] was 84.4%; in assay [2] it was 82.7%; in assay [3] it was 106%; in assay [4] it was 94.6%; in [5] it was 90.7%; in assay [6] it was 105%. For the same molecule, the growth in assay [7] was 95%; in assay [8] it was 101%; in assay [9], 105%; in [10] it was 101%.
As to `c1ccc(-c2cn(-c3ccccc3)c(-c3ccccc3)n2)cc1`, the growth in [1] was -29.7% (active); in [2] it was -58.9% (active); in assay [3] it was 21.1%; in [4] it was 83.4%; in assay [5] it was 88.7%; in assay [6] it was 97.1%. Besides, the growth in assay [7] was 4.72% (active); in assay [8], 13.4%; in [9], 87.1%; in assay [10], 92.4%.
